Only some compounds are listed: those with a hit (about 3.3% of all), similar ones and a draw of the others.
INS-1E GSIS act = GLuc luminescence reporter in INS-1E cells, primary screen for activators of glucose-dependent secretion of insulin; INS-1E GLuc reporter insulin secretion, 2-3 h; activation, % at 16.6 µM; actives 0.61% (n = 370,000);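 active means lowest replicate activation of at least 40%, so every replicate reaches that level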;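 further: 0% = median of neutral control wells and 100% = median of IBMX positive control wells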
FGF22 binding = shifts melting point of recombinant human FGF22. activity (Tm shift, normalised), % at 9.99 µM. recombinant FGF22 thermal shift, SYPRO orange fluorescence; percent of sucrose octasulfate shift, DMSO zero. Q9HCT0. actives 1.5% (n = 340,000);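 active means mean Tm shift, scaled 0 neutral to 100 positive control, at about 1.3% or above, every replicate too, limit read from the data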
ERAP1 HTS inh = inhibitors of human ERAP1 aminopeptidase. actives 0.15% (n = 340,000). AID 652197. inhibition, % at 10.7 µM. recombinant ERAP1, Leu-AMC fluorescence, 60 min. Q9NZ08;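 active means mean replicate inhibition of at least 30%, or all replicates individually reaching that 30% level; inactive means mean below 30% and not every replicate reaching it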;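 further: 0% = neutral control wells and 100% = L-leucinethiol positive control wells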
SIRT5 inh = sirtuin-5 (human) deacylase inhibition. Q9NXA8. Purified SirT5, succinyl-peptide AMC, trypsin-coupled fluorescence. inhibition, % at 15 µM. actives 1.1% (n = 330,000). AID 652115; in the data active means inhibition above about 15%
Target sequence (Q9NXA8 whole entry, looked up): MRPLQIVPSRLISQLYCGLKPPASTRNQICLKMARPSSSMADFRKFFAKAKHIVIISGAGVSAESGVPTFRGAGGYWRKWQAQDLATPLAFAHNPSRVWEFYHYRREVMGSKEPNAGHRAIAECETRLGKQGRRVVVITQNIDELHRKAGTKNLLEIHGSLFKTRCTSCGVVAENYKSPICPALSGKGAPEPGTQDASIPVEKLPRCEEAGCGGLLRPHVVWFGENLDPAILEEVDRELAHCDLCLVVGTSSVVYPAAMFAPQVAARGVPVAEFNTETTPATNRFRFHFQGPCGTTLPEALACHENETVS
Casp6 inh = caspase-6 (human) enzyme inhibition | P55212 | purified caspase-6, Z-VEID-R110 cleavage fluorescence | inhibition, % at 12.5 µM | actives 0.53% (n = 350,000) | AID 686996;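 active means mean inhibition across replicates at least about 35%, with every replicate also reaching that limit, limit read from the data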;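 further: 0% = median of neutral control wells and 100% = no fluorescence left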
Target sequence (P55212 24-179 limits assumed): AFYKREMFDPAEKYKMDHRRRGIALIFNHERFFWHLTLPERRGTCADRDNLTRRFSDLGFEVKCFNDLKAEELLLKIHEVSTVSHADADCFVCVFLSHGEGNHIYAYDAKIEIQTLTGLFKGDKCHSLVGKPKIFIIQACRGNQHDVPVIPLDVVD
Target sequence (P55212 194-293 limits assumed): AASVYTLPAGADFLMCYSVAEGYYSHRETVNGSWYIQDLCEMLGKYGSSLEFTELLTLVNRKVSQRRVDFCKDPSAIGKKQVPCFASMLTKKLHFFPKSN
* = called active by the depositor; x = no result shown.

SMILES	INS-1E GSIS act	FGF22 binding	ERAP1 HTS inh	SIRT5 inh	Casp6 inh
Fc1cccc(F)c1-c1nc(-c2ccncc2)no1	18.4	0.1	-4.5	20.1*	x
COc1ccc(NC(=O)Nc2ccc3c(c2)C(=O)N([C@@H](C)CO)C[C@@H](C)[C@H](CN(C)Cc2ccc(C(=O)O)cc2)O3)cc1	14.3	-0.1	0.1	-3.8	-1.1
COc1ccccc1OCC(=O)NCC1CCCN(C(=O)c2ccccc2SC)C1 (configuration not stated)	16.5	0.0	-0.8	-5.3	-1.2
COC(=O)CCN(Cc1ccccc1)S(=O)(=O)c1ccccc1Br	27.9	0.1	1.4	-11.9	3.4
O=S(=O)(NC(=S)NC1CCCCC1)c1cccs1	4.3	43.2*	-3.6	-5.7	3.3
Cc1[nH]c2ccccc2c1C(=O)C(=O)N1CCN(c2ccccc2Cl)CC1	-30.2	-0.3	1.4	34.3*	1.3
CC(C)Sc1nc(SCC(=O)O)c2c3c(sc2n1)COC(C)(C)C3	55.1*	0.1	-1.2	-1.0	6.2
Cc1ccc(NC(=O)CCC(=O)c2cccs2)cc1F	-0.8	0.6	0.2	101.4*	-3.5
C[C@H]1CN([C@@H](C)CO)S(=O)(=O)c2ccc(-c3cccnc3)cc2O[C@@H]1CN(C)CC1CCOCC1	1.9	0.4	-0.3	6.5	0.2
C[C@H]1CN([C@@H](C)CO)C(=O)Cc2cc(NC(=O)Nc3ccccc3)ccc2O[C@@H]1CN(C)Cc1ccncc1	2.9	-0.5	1.3	x	0.3
NS(=O)(=O)c1ccc(CCNC(=O)c2cccc(S(=O)(=O)N3CCCC3)c2)cc1	11.1	0.6	-2.8	-2.1	4.2
COc1ccc(/C=C2/SC(=O)NC2=O)cc1	-16.4	x	-2.2	5.2	3.1
C[C@H](CO)N1C[C@H](C)[C@H](CN(C)Cc2ccc(Cl)c(Cl)c2)Oc2ccc(NC(=O)CCCCCC(=O)Nc3ccccc3N)cc2CC1=O	-1.3	-0.4	-2.7	3.1	-3.3
O=C(Nc1cccc(-c2ccccc2)c1)N1CCN(C(=O)Nc2cccc(-c3ccccc3)c2)CC1	13.4	-0.1	-1.9	-3.0	38.7*
COc1cc(OC)cc(C(=O)N2CCN(C(=O)Cc3ccccc3)CC2)c1	-1.1	42.0	-0.1	-0.5	-0.6
C[C@@H]1CN([C@H](C)CO)C(=O)c2cc(NS(=O)(=O)c3ccccc3)ccc2O[C@@H](C)CCCCO[C@H]1CN(C)Cc1ccc2c(c1)OCO2	8.3	x	-3.8	14.5	5.0
O=c1c2ccccc2ncn1Cc1cccc2ccccc12	3.4	43.2*	-2.2	-1.8	3.9
Cc1ccc(NC(=O)c2ccc3c(c2)CCN3S(C)(=O)=O)cc1	x	0.0	-11.0	20.2*	-1.5
O=C(Cc1ccsc1)NNC(=O)c1ccccc1Cl	41.7*	-0.1	-2.7	-1.0	-1.1
Cc1ccccc1NC(=O)COC(=O)CCC(=O)c1cccs1	2.0	0.7	-1.5	15.4*	0.0
COC(=O)[C@]12CCCCC=C1N(Cc1ccccc1)C(=O)[C@H](CC(=O)NCCCCc1ccccc1)C2	-26.6	-0.2	x	17.2*	0.4
COc1ccc(NC(=O)N[C@@H]2CC[C@@H](CCNC(=O)CCN3CCCCC3)O[C@@H]2CO)cc1	-5.0	0.2	-1.7	-1.0	-1.3
O=C(O)c1ccc(Nc2nc(-c3ccc([N+](=O)[O-])cc3)nc3ccccc23)cc1	20.4	0.0	-1.9	24.2*	-2.4
O=C1C(Cl)=C(NCCN2CCOCC2)C(=O)c2ccccc21	-13.1	0.0	4.8	-2.8	69.6*
CCSc1ncnc2sc3c(c12)CCC3	43.1*	x	x	x	x
SMILES	INS-1E GSIS act	FGF22 binding	ERAP1 HTS inh	SIRT5 inh	Casp6 inh
O=C(O)CCCN1C(=O)/C(=C\c2ccco2)SC1=S	19.3	0.0	5.8	7.1	32.0
CNC[C@@H]1OCCCC[C@H](C)Oc2ccc(NS(C)(=O)=O)cc2C(=O)N([C@H](C)CO)C[C@@H]1C	2.0	-0.2	-3.8	0.7	-2.4
COCC(=O)Nc1ccc2c(c1)C(=O)N(C)[C@@H]1CC[C@@H](CC(=O)NCCc3ccccc3)O[C@@H]1CO2	2.5	0.2	-0.6	3.6	-2.2
O=C1CN(Cc2ccc(F)cc2)C[C@@H]2[C@H](c3ccc(-c4ccccc4F)cc3)[C@H](CO)N12	4.0	x	-1.8	1.9	-2.6
O=C(NCCc1ccccc1)c1ccc(-c2ccc(F)c(F)c2)c2ccoc12	x	0.2	6.3	-5.9	-1.4
CC=Cc1ccc2n(c1=O)C[C@H]1[C@H](CO)[C@@H](C(=O)Nc3nccs3)N(Cc3ccccc3F)[C@@H]21 (mixture of isomers)	-2.9	-0.2	-0.1	-2.0	-2.3
CC(C)=CC(=O)Nc1ccc(OCc2ccccc2)cc1	3.9	73.6*	-3.2	-1.6	-1.2
O=C(C1CCC1)N1CC(=O)N2[C@H](CO)[C@@H](c3ccc(C#Cc4cccc(F)c4)cc3)[C@@H]2C1	-24.8	x	-0.5	-2.8	0.9
C[C@H]1CN([C@@H](C)CO)C(=O)c2ccccc2-c2ccccc2CO[C@@H]1CN(C)C(=O)Nc1ccnc(N2CCOCC2)c1	8.4	0.0	0.0	0.9	-1.5
Cc1cn(-c2ccccc2)c(C)c1/C=N\Nc1nc(N2CCOCC2)nc(N2CCOCC2)n1	7.3	43.1*	-1.8	8.8	0.3
CC(=O)c1ccccc1NS(=O)(=O)c1cccc2nsnc12	10.6	x	0.5	-2.4	56.0*
CCC(=O)N1CCC2(CC1)CN(C(=O)CN1CCOCC1)[C@H](CO)c1c2c2ccc(OC)cc2n1C	6.4	-0.2	-0.8	-0.6	-2.5
O=C(Cc1cccnc1)N1CC(=O)N2[C@@H](CO)[C@H](c3ccc(C4=CCCC4)cc3)[C@@H]2C1	-5.7	x	-0.6	-0.3	1.9
Fc1ccc(F)c(NC(=S)NCCc2ccccc2)c1	-49.5	x	-1.3	-3.3	-0.6
O=C(C[C@H]1CC[C@@H]2[C@H](COC[C@@H](O)CN2Cc2ccccc2F)O1)NCc1ccccc1F	-1.4	0.3	-1.1	-2.4	-1.1
Cc1ccc(S(=O)(=O)Nc2ccc3c(c2)C(=O)N([C@@H](C)CO)C[C@@H](C)[C@@H](CN(C)Cc2ccncc2)OCCCC[C@@H](C)O3)cc1	-16.9	0.0	-5.1	2.8	-1.1
C[C@@H]1CN([C@H](C)CO)C(=O)c2cccc(NC(=O)CCCCCC(=O)Nc3ccccc3N)c2O[C@@H]1CN(C)Cc1ccc(Cl)c(Cl)c1	4.5	-0.2	-0.2	x	-1.2
CCC(=O)N1CC(=O)N2[C@H](CO)[C@H](c3ccc(C#CCC(C)C)cc3)[C@@H]2C1	-1.0	-0.1	2.9	15.7*	0.8
CCCCCCCCN1C(=O)[C@H](CC(=O)NCCCOC)C[C@@]2(C(=O)OC)CCCCC=C12	x	0.1	-1.2	-0.2	0.6
Oc1ccccc1C1SC(c2ccccc2O)SC(c2ccccc2O)S1 (configuration not stated)	152.9*	0.1	-1.5	3.2	-1.6
CO[C@@H]1CN(C)C(=O)c2ccc(NC(=O)C3CCCC3)cc2OC[C@@H](C)NC[C@H]1C	15.1	-0.4	-3.7	-2.0	0.6
CCc1c(C(=O)Nc2ccc(C)c(C)c2)[nH]c(C)c1C(C)=O	113.7*	-0.2	5.7	-2.5	2.6

Bioassay records from PubChem.
